Results on 15 compounds are retold here after PubChem BioAssay (NCI).

The structures appear in SMILES notation. The panel holds about 83,000 compounds, 20% with a hit somewhere; the sample as a whole holds those more often.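 Cell lines were cultured in 96-well plates, exposed to a single compound concentration, and assessed for percent growth 48 hours later.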 Values without a mark were called inactive. The source made the active and inactive calls. The calls were made as follows: active = growth percent below 10; inactive = the rest.

Test systems include HT29 colon; SNB-19 CNS; U251 CNS; PC-3 prostate; SK-MEL-5 melanoma; UACC-62 melanoma; LOX IMVI melanoma; SK-MEL-28 melanoma; SK-MEL-2 melanoma.
Common to all, as to assay: NCI-60 one-dose screen, 48 h (100 = growth as untreated, 0 = no growth, -100 = all killed)
Holding throughout (conditions): 10 µM

Regarding `CC(C)=CCc1ccc(O)c(=O)cc1C(C)C`, the growth in the assay on HT29 colon was 28.5%; in the assay on SNB-19 CNS, 41%; in the assay on U251 CNS, 15.5%; with PC-3 prostate, 43.7%; in the assay with SK-MEL-5 melanoma, -17.2% (active); in the assay on UACC-62 melanoma, 14.3%. Moreover, the growth in the assay with LOX IMVI melanoma is 22%; in the assay with SK-MEL-28 melanoma, 34.5%; with SK-MEL-2 melanoma it was 17.2%.
Turning to `COc1ccc(-c2cc(/C=C/C(=O)c3cc(OC)c(OC)c(OC)c3)[nH]n2)cc1OC`, the growth in the assay on HT29 colon is -53.9% (active); in the assay with SNB-19 CNS it was 25.5%; in the assay with U251 CNS it was -77.6% (active); in the assay on PC-3 prostate it was 24.7%; in the assay with SK-MEL-5 melanoma, 27.4%; in the assay on UACC-62 melanoma, 50.8%. In addition, the values for the growth in the assay on LOX IMVI melanoma, in the assay with SK-MEL-28 melanoma and with SK-MEL-2 melanoma were -79% (active), -66.8% (active) and 69.9%, respectively.
Take `COc1ccc2c(c1OC)O/C(=C\c1ncc([N+](=O)[O-])n1C)C2=O`: the growth with HT29 colon was -20.8% (active); in the assay on U251 CNS, 55.2%; with PC-3 prostate, 60.2%; in the assay on SK-MEL-5 melanoma, -66.5% (active); in the assay on UACC-62 melanoma it was 0.211% (active); in the assay with LOX IMVI melanoma, 0.891% (active). Further, the figures for the growth in the assay on SK-MEL-28 melanoma and in the assay on SK-MEL-2 melanoma were -38% (active) and -58.9% (active), respectively.
Take `C[N+](C)(C)c1ncnc2nc[nH]c12`: the growth in the assay on HT29 colon is 104%; in the assay with SNB-19 CNS, 94.9%; in the assay with U251 CNS, 93.9%; in the assay on PC-3 prostate, 115%; with SK-MEL-5 melanoma, 85.4%; with UACC-62 melanoma, 90.4%. The growth in the assay on LOX IMVI melanoma was 90.4%; with SK-MEL-28 melanoma, 108%; in the assay on SK-MEL-2 melanoma, 75.8%.
Consider `COc1cc([C@@H]2c3cc4c(cc3C(Br)[C@H]3COC(=O)[C@H]23)OCO4)cc(OC)c1OC` (stereo partly specified), for which the growth is -10.4% (active) with HT29 colon; -32.3% (active) in the assay with SNB-19 CNS; 1.29% (active) in the assay with U251 CNS; 0.631% (active) in the assay on PC-3 prostate; -64.9% (active) with SK-MEL-5 melanoma; 14.1% with UACC-62 melanoma. The growth in the assay with LOX IMVI melanoma is 23.8%; in the assay with SK-MEL-2 melanoma, 7.95% (active).
In the case of `Clc1ccc2c(NCCCNc3nccc(Nc4ccc(Br)cc4)n3)ccnc2c1`, the growth in the assay with HT29 colon was -80.3% (active); in the assay with SNB-19 CNS, -8.34% (active); with U251 CNS, -98.3% (active); with PC-3 prostate it was -33.4% (active); in the assay with SK-MEL-5 melanoma, -100% (active); in the assay with UACC-62 melanoma, -87.9% (active). Also, the growth in the assay with LOX IMVI melanoma was -85.8% (active); in the assay with SK-MEL-28 melanoma, -97.2% (active); in the assay with SK-MEL-2 melanoma it was -96.7% (active).
For `O=C(Nc1cccc(Cl)c1)Nc1nccs1`, the growth in the assay with HT29 colon is 94.4%; in the assay with SNB-19 CNS, 83.4%; in the assay with U251 CNS, 94.1%; in the assay on PC-3 prostate, 94.5%; in the assay on SK-MEL-5 melanoma, 89.7%; in the assay on UACC-62 melanoma, 79.8%. Also, the growth was 94.1% in the assay on LOX IMVI melanoma, 103% in the assay on SK-MEL-28 melanoma and 97.2% with SK-MEL-2 melanoma.
As for `C#Cc1ccc(-n2c(/C=C/c3ccc(Cl)c(F)c3)nc3ncccc3c2=O)cc1`, the growth is -53.5% (active) in the assay with HT29 colon; -53.9% (active) in the assay on U251 CNS; 2.16% (active) in the assay on PC-3 prostate; -97.5% (active) in the assay with SK-MEL-5 melanoma; -55.9% (active) in the assay with UACC-62 melanoma; -57% (active) in the assay on LOX IMVI melanoma. The growth is -8.26% (active) in the assay with SK-MEL-28 melanoma and -60.2% (active) in the assay on SK-MEL-2 melanoma.
`CC(C)C[C@H](NC(=O)[C@H](Cc1cccc2ccccc12)NS(=O)(=O)c1cccc2cccnc12)B(O)O`: the growth with HT29 colon was -56.6% (active); with SNB-19 CNS, 8.26% (active); with U251 CNS, -52.9% (active); with PC-3 prostate, -23.2% (active); with SK-MEL-5 melanoma, -85.8% (active); with UACC-62 melanoma, -50.9% (active). For the same compound, the growth in the assay with LOX IMVI melanoma was -78.7% (active); in the assay on SK-MEL-2 melanoma, -41.2% (active).
With `CCN(CCCCCCN1CC(=O)N(CCCCCCN(CC)Cc2ccccc2OC)CC1=O)Cc1ccccc1OC`, the growth in the assay with HT29 colon was 20%; in the assay with SNB-19 CNS, 94.8%; with U251 CNS it was 88.8%; with PC-3 prostate, 77.1%; in the assay with SK-MEL-5 melanoma it was 90.9%; with UACC-62 melanoma it was 104%. Further, the growth in the assay with LOX IMVI melanoma was 85.8%; in the assay with SK-MEL-2 melanoma it was 63.4%.
Consider `COc1cc2c(cc1OCCCCCCN1CCN(CC(=O)Nc3ccc(Cl)cc3C(=O)c3ccccc3Cl)CC1)N=CC1CCCN1C2=O` (stereo unspecified), for which the growth with HT29 colon is -56.8% (active); with SNB-19 CNS it was -77.7% (active); in the assay with U251 CNS it was -100% (active); in the assay on PC-3 prostate it was -100% (active); in the assay on SK-MEL-5 melanoma, -100% (active); with UACC-62 melanoma it was -98.7% (active). In addition, the growth in the assay with LOX IMVI melanoma was -93.9% (active); in the assay on SK-MEL-28 melanoma, -85.8% (active); with SK-MEL-2 melanoma, -69.6% (active).
As to `Clc1ccc(Nc2ccnc(NCCNc3ccnc4cc(Cl)ccc34)n2)cc1`, the growth in the assay with HT29 colon is -37.4% (active); in the assay on SNB-19 CNS, 69.6%; in the assay on U251 CNS it was -48% (active); with PC-3 prostate, 14.7%; in the assay on UACC-62 melanoma it was -79.5% (active); with LOX IMVI melanoma, -79.5% (active). Besides, the growth with SK-MEL-28 melanoma is -100% (active); in the assay on SK-MEL-2 melanoma, -76.1% (active).
`COc1ccccc1/C=C/C(=O)c1ccccc1`: the growth was 54.2% with HT29 colon; 58.4% with U251 CNS; 54.5% with PC-3 prostate; 82.1% with SK-MEL-5 melanoma; 67.3% with UACC-62 melanoma; 59.8% in the assay on LOX IMVI melanoma. Also, the results for the growth in the assay with SK-MEL-28 melanoma and with SK-MEL-2 melanoma were 97.5% and 84%, respectively.
With `O=S(=O)(NCCCNc1nccc(-c2c(-c3ccc(F)cc3)nc3sccn23)n1)c1ccc(F)cc1`, the growth in the assay on HT29 colon is 3.28% (active); with SNB-19 CNS, 93.2%; with U251 CNS it was 35.9%; in the assay on PC-3 prostate, 32.3%; in the assay with SK-MEL-5 melanoma it was 31.6%; in the assay on UACC-62 melanoma, 18.5%. Moreover, the growth was 28.3% with LOX IMVI melanoma and 67.3% in the assay with SK-MEL-28 melanoma.
Turning to `COc1ccc(-c2nn(-c3cccc(NC(=O)Nc4cc(C(F)(F)F)cc(C(F)(F)F)c4)c3)cc2-c2ccncc2)cc1Cl`, the growth with HT29 colon is -17.4% (active); in the assay with SNB-19 CNS, 30.2%; in the assay with U251 CNS it was -75.5% (active); in the assay with PC-3 prostate, -14.7% (active); with SK-MEL-5 melanoma, -37.6% (active); in the assay with UACC-62 melanoma, 7.55% (active). For the same compound, the growth in the assay on LOX IMVI melanoma was 12.9%; in the assay on SK-MEL-28 melanoma, -5.48% (active).
